# PubChem BioAssay
# Several values for one entry are separate records, joined by “and”; a condition that tells them apart may be missing. Equal values may be shown once. Activity calls are given as the source filed them.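 Rule for the calls, unless noted: active = z-score of at least 1.8 in each of two replicates, scored against plate mean and spread of sample wells; inactive = the rest.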
# What was measured:
# [1] = molecular target: NAD(+) hydrolase SARM1 (Homo sapiens) (UniProt Q6SZW1); assay: blocking NAD cleavage by SARM1 SAM-TIR – cell lysate, NAD-Glo luminescence (AID 1508614;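 active = compound whose remaining NAD level is above about 45 nM, limit read from the data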;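 note: higher remaining NAD means stronger inhibition of SARM1 NADase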); settings: SAM-TIR HEK293T lysate NADase, at 1 µM, stronger effect = higher value
# Sequence of NAD(+) hydrolase SARM1 (Homo sapiens) (Q6SZW1 whole entry, looked up, the tested form may be a part): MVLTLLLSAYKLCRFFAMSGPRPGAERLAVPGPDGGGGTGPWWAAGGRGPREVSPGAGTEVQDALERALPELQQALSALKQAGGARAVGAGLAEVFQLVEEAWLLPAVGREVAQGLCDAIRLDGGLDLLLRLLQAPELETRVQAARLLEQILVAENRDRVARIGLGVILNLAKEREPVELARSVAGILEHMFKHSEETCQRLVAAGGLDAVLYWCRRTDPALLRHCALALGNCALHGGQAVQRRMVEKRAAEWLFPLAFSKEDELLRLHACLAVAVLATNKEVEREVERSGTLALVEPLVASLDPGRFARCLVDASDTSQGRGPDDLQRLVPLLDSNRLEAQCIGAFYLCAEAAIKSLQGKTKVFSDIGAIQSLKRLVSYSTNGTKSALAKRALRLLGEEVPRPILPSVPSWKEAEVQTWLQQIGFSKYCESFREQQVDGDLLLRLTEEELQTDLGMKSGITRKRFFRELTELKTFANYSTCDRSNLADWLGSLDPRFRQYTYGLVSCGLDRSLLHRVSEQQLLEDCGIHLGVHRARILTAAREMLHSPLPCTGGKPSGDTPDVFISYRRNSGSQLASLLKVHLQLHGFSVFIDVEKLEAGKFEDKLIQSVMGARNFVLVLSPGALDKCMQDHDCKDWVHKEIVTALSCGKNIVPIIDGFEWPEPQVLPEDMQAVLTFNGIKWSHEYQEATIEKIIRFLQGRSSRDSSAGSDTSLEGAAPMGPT
# [2] = molecular target: Mitogen-activated protein kinase 7 (Homo sapiens) (UniProt Q13164); assay: Gal4-ERK5 driven luciferase induction – cell-based, HTS, primary screen (AID 1508626;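 active = luciferase signal above three times the same-plate solvent-only control wells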;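 note: luciferase driven by Gal4-ERK5 fusion binding five Gal4 sites before minimal TATA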); settings: HeLa Gal4-ERK5 transactivation, 18 h, at 5 µM, stronger effect = higher value
# Sequence of Mitogen-activated protein kinase 7 (Homo sapiens) (Q13164 whole entry, looked up, the tested form may be a part): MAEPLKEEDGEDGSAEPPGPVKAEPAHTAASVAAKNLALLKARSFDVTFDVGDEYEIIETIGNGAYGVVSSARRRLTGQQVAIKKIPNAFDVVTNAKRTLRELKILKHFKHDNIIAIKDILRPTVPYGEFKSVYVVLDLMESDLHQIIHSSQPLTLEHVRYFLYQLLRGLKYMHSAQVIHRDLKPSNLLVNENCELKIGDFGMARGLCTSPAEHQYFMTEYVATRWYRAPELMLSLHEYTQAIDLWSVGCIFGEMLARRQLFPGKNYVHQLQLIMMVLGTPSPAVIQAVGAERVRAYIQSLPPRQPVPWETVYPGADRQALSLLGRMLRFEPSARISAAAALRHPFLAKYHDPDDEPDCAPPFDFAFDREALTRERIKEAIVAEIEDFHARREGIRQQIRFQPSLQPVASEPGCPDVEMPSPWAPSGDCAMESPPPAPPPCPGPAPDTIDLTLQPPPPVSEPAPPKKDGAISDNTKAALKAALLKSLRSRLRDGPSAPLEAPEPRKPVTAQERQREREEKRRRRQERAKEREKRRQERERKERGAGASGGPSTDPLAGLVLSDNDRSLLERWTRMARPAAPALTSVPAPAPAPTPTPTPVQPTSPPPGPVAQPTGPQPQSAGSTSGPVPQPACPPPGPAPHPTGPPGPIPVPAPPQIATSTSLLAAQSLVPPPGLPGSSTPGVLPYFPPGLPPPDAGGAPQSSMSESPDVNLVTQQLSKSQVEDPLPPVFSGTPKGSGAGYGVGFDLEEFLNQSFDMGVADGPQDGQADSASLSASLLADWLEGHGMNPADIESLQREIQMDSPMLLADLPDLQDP
# [3] = galactose survival enhancers in mitochondrial complex I cybrids – cell-based, galactose medium, ATP luminescence, primary screen (AID 1645843); settings: complex I mutant cybrid cells, 72 h, stronger effect = higher value;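 note: positive z means more ATP and so rescue of galactose-driven cybrid death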
# [4] = growth inhibition, single agent or in combination, cell-based, chromothripsis tumors, cisplatin or BGB combos (AID 1671449; in the data active = inhibition above about 80%;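 note: cells exposed for 96 hours; 0% = vehicle DMSO and 100% = killing by high DMSO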); settings: LFS_MB_P medulloblastoma cells
# [5] = growth inhibition, single agent and combos, cell-based, chromothripsis tumors, cisplatin or BGB combos (AID 1671450; in the data active = inhibition above about 80%;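 note: cells exposed to compound for four days; 0% = vehicle DMSO and 100% = cell killing by high DMSO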); settings: HDN33 neuroblastoma cells, stronger effect = higher value
# [6] = growth inhibition, single agents and combos, ICB984, cell-based, cisplatin or BGB combos, synergistic combos for chromothripsis tumors (AID 1671451; call rule not given here;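 note: cells exposed for 96 hours before readout; 0% = vehicle DMSO and 100% = killing by high DMSO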); settings: ICB984 medulloblastoma cells, drug combinations, stronger effect = higher value
# [7] = growth inhibition, single agents and combos, LFS_MB_1R, cell-based, cisplatin or BGB combos, synergistic combos for chromothripsis tumors (AID 1671452; in the data active = inhibition above about 80%;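 note: cells exposed for 96 hours before readout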); settings: LFS_MB_1R medulloblastoma cells, stronger effect = higher value
# [8] = growth inhibition, single agents and combos, HTB85, cell-based, BGB or cisplatin IC20 combos, synergistic combos for chromothripsis tumors (AID 1671453; in the data active = inhibition above about 80%;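 note: cells exposed for 96 hours before readout; 0% = vehicle DMSO and 100% = high DMSO killing control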); settings: HTB85 osteosarcoma cells, drug combinations, stronger effect = higher value
# [9] = growth inhibition, single agents and combos, CRL2098, cell-based, BGB or cisplatin IC20 combos, synergistic combos for chromothripsis tumors (AID 1671454; in the data active = inhibition above about 80%;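 note: cells exposed for 96 h before readout; 0% = vehicle DMSO and 100% = killing by high DMSO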); settings: CRL2098 osteosarcoma cells, drug combinations, stronger effect = higher value
# [10] = growth inhibition, single agents and combos, HD-MB03, cell-based, BGB or cisplatin IC20 combos, synergistic combos for chromothripsis tumors (AID 1671455; in the data active = inhibition above about 83%;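 note: 0% = vehicle DMSO and 100% = high DMSO as cytotoxic control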); settings: HD-MB03 medulloblastoma cells, stronger effect = higher value
# [11] = growth inhibition, single agents and combos, UWB1.289, cell-based, BGB or cisplatin combos, synergistic combos for chromothripsis tumors (AID 1671456; in the data active = inhibition above about 80%;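 note: cells exposed to compound for four days; 0% = vehicle DMSO and 100% = killing by high DMSO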); settings: UWB1.289 ovarian carcinoma cells, stronger effect = higher value
# [12] = growth inhibition, single agents and combos, LFS_MB_2R, cell-based, cisplatin combos, synergistic combos for chromothripsis tumors (AID 1671457; in the data active = inhibition above about 80%;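 note: cells exposed to compound for four days before readout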); settings: LFS_MB_2R medulloblastoma cells, stronger effect = higher value
# [13] = growth inhibition, MDA-MB-436, cell-based, BGB or cisplatin combos, synergistic combos for chromothripsis tumors (AID 1671458; call rule not given here;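 note: cells exposed for 96 hours; 0% = vehicle DMSO and 100% = killing by high DMSO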); settings: MDA-MB-436 breast carcinoma growth inhibition, drug combinations, stronger effect = higher value
# [14] = UWB1.289_BRCA1 ovarian cancer growth, cell-based, BGB or cisplatin combinations (AID 1671459; in the data active = inhibition above about 80%); settings: UWB1.289 BRCA1 ovarian carcinoma, drug combinations, stronger effect = higher value
# [15] = drug combination toxicity in non-malignant astrocytes – cell-based, BGB or cisplatin IC20 combos, cytotoxicity control for chromothriptic childhood tumor combination screen (AID 1671460; in the data active = inhibition above about 80%;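 note: cells exposed to compounds for 96 hours before viability readout; 0% = vehicle and 100% = killing control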); settings: Human astrocytes, viability inhibition, drug combinations, at 0.5 µM, stronger effect = higher value
# [16] = BT084 cell growth, single and combined drugs, ICGC_MB145, cisplatin and BGB IC40 combos (AID 1671461; in the data active = inhibition above about 80%;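 note: cells exposed to drugs for 96 hours; 0% = vehicle DMSO and 100% = high DMSO full killing control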); settings: BT084 medulloblastoma cells, drug combinations, stronger effect = higher value
# [17] = RCMB18 cell growth, single agent and combined, cisplatin and BGB IC40 combos (AID 1671462; in the data active = inhibition above about 80%;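 note: cells exposed to compound for four days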); settings: RCMB18 medulloblastoma cells, stronger effect = higher value
# [18] = CRL1545 cell growth, single agent and combined, cisplatin and BGB IC20 combos (AID 1671464; in the data active = inhibition above about 80%;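 note: cells exposed to compound for 96 hours before readout; 0% = vehicle DMSO and 100% = high DMSO killing control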); settings: CRL1545 osteosarcoma cells, stronger effect = higher value
# [19] = measured here: combination with BGB IC40, at 0.05 µM
# [20] = measured here: with BGB IC20 combination, at 0.5 µM
# [21] = measured here: with cisplatin IC20 combination, at 0.5 µM
# [22] = measured here: combination with cisplatin, at 0.5 µM
# [23] = measured here: combination with cisplatin, at 5 µM
smiles,measurement,setting,value
O=C(O)CCCCCCCC(=O)O,remaining NAD,[1],10 nM (inactive)
same,luciferase signal,[2],24 AU (inactive)
same,z-score,[3],0.635 (inactive)
same,inhibition,"[4]; at 0.5 µM, stronger effect = higher value",14.6% (inactive)
same,inhibition,"[4]; measured here: combination with BGB IC20, at 0.005 µM",-16.4%
same,inhibition,"[4]; measured here: combination with BGB IC40, at 0.005 µM",-8.17%
same,inhibition,[4]; [19],6.68%
same,inhibition,"[4]; measured here: combination with cisplatin, at 0.5 µM, stronger effect = higher value",8.46%
same,inhibition,"[4]; measured here: combination with cisplatin, at 5 µM, stronger effect = higher value",-13.6%
same,inhibition,"[5]; BGB combo, at 5 µM",-29.2%
same,inhibition,[5]; at 0.5 µM,-40.9% (inactive)
same,inhibition,"[5]; cisplatin combo, at 5 µM",-22.7%
same,inhibition,[5]; [20],-45.6%
same,inhibition,[5]; [21],-37.4%
same,inhibition,"[5]; single agent, at 5 µM",-34.5%
same,inhibition,"[6]; BGB IC20 combo, at 0.005 µM",-5.6%
same,inhibition,"[6]; BGB IC40 combo, at 0.005 µM",-44.6%
same,inhibition,"[6]; BGB IC40 combo, at 0.05 µM",-20.8%
same,inhibition,[6]; at 0.5 µM,-26.1% (inactive)
same,inhibition,"[6]; cisplatin combo, at 0.05 µM",-24.1%
same,inhibition,"[6]; cisplatin combo, at 0.5 µM",-19.2%
same,inhibition,"[6]; cisplatin combo, at 5 µM",-29.2%
same,inhibition,"[6]; measured here: 5 uM single agent, at 5 µM",-20.6%
same,inhibition,[7]; at 0.5 µM,-28.5% (inactive)
same,inhibition,[7]; [19],-23.1%
same,inhibition,[7]; [22],-37.2%
same,inhibition,[7]; [23],-71.3%
same,inhibition,[8]; at 0.5 µM,-17.1% (inactive)
same,inhibition,"[8]; measured here: with BGB IC20, at 0.5 µM",-39.9%
same,inhibition,"[8]; measured here: with BGB IC20, at 5 µM",-68.2%
same,inhibition,"[8]; measured here: with cisplatin IC20, at 0.5 µM",-8.83%
same,inhibition,"[8]; measured here: with cisplatin IC20, at 5 µM",0.863%
same,inhibition,"[8]; single agent, at 5 µM",-30.9%
same,inhibition,[9]; at 0.5 µM,-76.3% (inactive)
same,inhibition,"[9]; measured here: combination with BGB at IC20, at 0.5 µM",-57.7%
same,inhibition,"[9]; measured here: combination with cisplatin at IC20, at 0.5 µM",-93.4%
same,inhibition,[10]; at 0.5 µM,-14.1% (inactive)
same,inhibition,"[10]; measured here: combo with BGB at IC20, at 0.5 µM",-13.8%
same,inhibition,"[10]; measured here: combo with cisplatin at IC20, at 0.5 µM",-19.9%
same,inhibition,[11]; at 0.5 µM,-13.5% (inactive)
same,inhibition,"[11]; measured here: inhibition with BGB combination, at 0.05 µM",-19.6%
same,inhibition,"[11]; measured here: inhibition with cisplatin combination, at 0.05 µM",-0.85%
same,inhibition,[12]; at 0.5 µM,-13.9% (inactive)
same,inhibition,[12]; [22],-13.8%
same,inhibition,[12]; [23],-48.8%
same,inhibition,[13]; at 0.5 µM,-29.2% (inactive)
same,inhibition,"[13]; measured here: BGB combination, at 0.5 µM",-23.3%
same,inhibition,"[13]; measured here: BGB combination, at 5 µM",-29%
same,inhibition,"[13]; measured here: cisplatin combination, at 0.5 µM",-37.4%
same,inhibition,"[13]; measured here: cisplatin combination, at 5 µM",-23.5%
same,inhibition,"[14]; BGB combination, concentration series, at 5 µM",-15.5%
same,inhibition,[14]; at 0.5 µM,-19.3% (inactive)
same,inhibition,"[14]; cisplatin combination, concentration series, at 5 µM",-16.1%
same,inhibition,[15],-11.4% (inactive)
same,inhibition,[15]; measured here: combo with BGB IC20,-13.8%
same,inhibition,[15]; measured here: combo with cisplatin IC20,-20%
same,inhibition,[16]; at 0.5 µM,-17.8% (inactive)
same,inhibition,"[16]; cisplatin combination, at 0.5 µM",-4.5%
same,inhibition,"[16]; cisplatin combination, at 5 µM",-12.5%
same,inhibition,"[16]; measured here: BGB IC40 combination 0.05 uM, at 0.05 µM",4.07%
same,inhibition,"[16]; single agent, at 5 µM",-1.2%
same,inhibition,[17]; at 0.5 µM,-9.8% (inactive)
same,inhibition,"[17]; cisplatin combo, at 5 µM",-40.4%
same,inhibition,"[17]; measured here: BGB IC40 combination, at 0.05 µM",-4.46%
same,inhibition,[17]; [22],-13.4%
same,inhibition,"[17]; single agent, at 5 µM",-26.4%
same,inhibition,[18]; at 0.5 µM,-28.2% (inactive)
same,inhibition,[18]; [20],-60.3%
same,inhibition,[18]; [21],-14.7%
same,inhibition,"[18]; single agent, at 0.05 µM",-52%
same,inhibition,"[18]; single agent, at 5 µM",-52.1%
C[C@@H]1CC[C@@]2(OC1)O[C@H]1C[C@H]3[C@@H]4CC[C@H]5C[C@@H](O)CC[C@]5(C)[C@H]4CC(=O)[C@]3(C)[C@H]1[C@@H]2C,luciferase signal,[2],52 AU (inactive)
CC1(C)O[C@H]2CC(=O)OC[C@]23[C@H]2CC[C@@]4(C)[C@H](c5ccoc5)OC(=O)[C@H]5O[C@]54[C@]2(C)C(=O)C[C@@H]13,luciferase signal,[2],80 AU (inactive)
CCc1c2c(nc3ccc(OC(=O)N4CCC(N5CCCCC5)CC4)cc13)-c1cc3c(c(=O)n1C2)COC(=O)[C@]3(O)CC,remaining NAD,[1],10 nM (inactive)
same,z-score,[3],-1.4 (inactive) and -0.58 (inactive)
Cc1c(C(=O)O)c(O)cc2c1C(=O)c1c(O)c([C@@H]3O[C@H](CO)[C@@H](O)[C@H](O)[C@H]3O)c(O)c(O)c1C2=O,luciferase signal,[2],52 AU (inactive)
CN(C)C(=O)Nc1ccc(Cl)c(Cl)c1,luciferase signal,[2],260 AU (active)
Cc1ccc(C(C)C)cc2c(C)ccc1-2,luciferase signal,[2],128 AU (inactive)
CNC[C@H](O)[C@@H](O)[C@H](O)[C@H](O)CO,remaining NAD,[1],10 nM (inactive)
same,z-score,[3],0.835 (inactive)
NC(=NCCCCCCN=C(N)/N=C(\N)Nc1ccc(Cl)cc1)/N=C(\N)Nc1ccc(Cl)cc1,luciferase signal,[2],32 AU (inactive)
CC1(C)O[C@@H]2C[C@H]3[C@@H]4CCC5=CC(=O)CC[C@]5(C)[C@@]4(F)[C@@H](O)C[C@]3(C)[C@]2(C(=O)CCl)O1,luciferase signal,[2],112 AU (inactive)
O=C(Cn1ccnc1[N+](=O)[O-])NCCO,luciferase signal,[2],76 AU (inactive)
C[C@](N)(Cc1ccc(O)cc1)C(=O)O,luciferase signal,[2],60 AU (inactive)
same,z-score,[3],0.71 (inactive)
Cn1c(=O)c2c(ncn2CCO)n(C)c1=O,luciferase signal,[2],196 AU (active)
O=c1c(-c2ccccc2)c1-c1ccccc1,z-score,[3],-1.44 (inactive)
NC/C=C/C(=O)O,luciferase signal,[2],96 AU (inactive)
same,z-score,[3],0.575 (inactive)
O=C1c2ccccc2C(=O)c2c1ccc(O)c2O,luciferase signal,[2],36 AU (inactive)
CCOC(=O)C1=C(C)NC(C)=C(C(=O)OCC)C1c1ccccc1/C=C/C(=O)OC(C)(C)C,z-score,[3],-1.98 (inactive)
COc1ccc2[nH]cc(CCNC(C)=O)c2c1,luciferase signal,[2],68 AU (inactive)
same,z-score,[3],0.52 (inactive) and 0.205 (inactive) and 0.655 (inactive)
C[N+]1(CCCCC[N+]2(C)CCCC2)CCCC1,luciferase signal,[2],108 AU (inactive)
same,z-score,[3],0.235 (inactive)
CCN1CCC[C@H]1CNC(=O)c1c(O)c(Cl)cc(Cl)c1OC,z-score,[3],0.525 (inactive) and -0.165 (inactive) and 0.41 (inactive)
